Assay results: PMC11006913

Legend:
Experiment in all cases: PBM; 200 nM protein, PBS
Details in all cases: dsDNA, one strand shown
HOXC10 [1] = molecular target: HOXC10 (Homo sapiens, UniProt Q9NYD6 254-340)
PAX4 = molecular target: T1, PAX4 (Homo sapiens, UniProt O43316 9-242, F177V)
T1 sequence: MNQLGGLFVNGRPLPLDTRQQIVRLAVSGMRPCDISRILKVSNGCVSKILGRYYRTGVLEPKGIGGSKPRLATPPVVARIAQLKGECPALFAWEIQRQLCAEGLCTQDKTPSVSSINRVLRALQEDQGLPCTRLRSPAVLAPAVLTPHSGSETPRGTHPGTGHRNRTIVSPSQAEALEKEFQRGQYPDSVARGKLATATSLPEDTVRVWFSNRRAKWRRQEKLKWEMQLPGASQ

HOXC10 [2] = molecular target: HOXC10 (Homo sapiens, UniProt Q9NYD6 254-340, K271E)
HOXA2 [3] = molecular target: HOXA2 (Homo sapiens, UniProt O43364 129-215, R185T)
HOXA2 [4] = molecular target: HOXA2 (Homo sapiens, UniProt O43364 129-215, R185K)
ALX3 [5] = molecular target: ALX3 (Homo sapiens, UniProt O95076 139-225)
ALX3 [6] = molecular target: ALX3 (Homo sapiens, UniProt O95076 139-225, L168Q)
ALX3 [7] = molecular target: ALX3 (Homo sapiens, UniProt O95076 139-225, L168V)
HOXA2 [8] = molecular target: HOXA2 (Homo sapiens, UniProt O43364 129-215, Y150S)
HOXA2 [9] = molecular target: HOXA2 (Homo sapiens, UniProt O43364 129-215)
HOXD13 [10] = molecular target: HOXD13 (Homo sapiens, UniProt P35453 263-343, T313R)
HOXD13 [11] = molecular target: HOXD13 (Homo sapiens, UniProt P35453 263-343)
HOXD13 [12] = molecular target: HOXD13 (Homo sapiens, UniProt P35453 263-343, T313A)
HOXC9 [13] = molecular target: HOXC9 (Homo sapiens, UniProt P31274 178-260, K195R)
HOXC9 [14] = molecular target: HOXC9 (Homo sapiens, UniProt P31274 178-260)
HOXC9 [15] = molecular target: HOXC9 (Homo sapiens, UniProt P31274 178-260, R193K)
PRRX1 [16] = molecular target: PRRX1 (Homo sapiens, UniProt P54821 80-166, F113S)
PRRX1 [17] = molecular target: PRRX1 (Homo sapiens, UniProt P54821 80-166)
NKX3-2 [18] = molecular target: NKX3-2 (Homo sapiens, UniProt P78367 192-278, P234S)
NKX3-2 [19] = molecular target: NKX3-2 (Homo sapiens, UniProt P78367 192-278)
NKX3-2 (Homo sapiens, UniProt P78367 192-278), sequence (P78367 192-278): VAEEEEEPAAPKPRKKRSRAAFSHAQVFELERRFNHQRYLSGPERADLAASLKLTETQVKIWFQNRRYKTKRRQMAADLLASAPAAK

HOXA2 (Homo sapiens, UniProt O43364 129-215, Y150S), sequence (O43364 129-215 Y150S): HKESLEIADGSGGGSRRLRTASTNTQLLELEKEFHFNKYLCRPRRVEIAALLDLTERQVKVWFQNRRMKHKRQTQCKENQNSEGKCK
HOXD13 (Homo sapiens, UniProt P35453 263-343, T313R), sequence (P35453 263-343 T313R): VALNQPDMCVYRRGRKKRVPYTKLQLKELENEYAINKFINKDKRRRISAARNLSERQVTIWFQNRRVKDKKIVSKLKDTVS
ALX3 (Homo sapiens, UniProt O95076 139-225, L168Q), sequence (O95076 139-225 L168Q): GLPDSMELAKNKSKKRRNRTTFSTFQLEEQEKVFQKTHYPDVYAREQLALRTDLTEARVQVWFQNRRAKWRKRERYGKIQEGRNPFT
HOXA2 (Homo sapiens, UniProt O43364 129-215, R185K), sequence (O43364 129-215 R185K): as the sequence (O43364 129-215 Y150S) above, with S22Y, R57K counted along it
ALX3 (Homo sapiens, UniProt O95076 139-225, L168V), sequence (O95076 139-225 L168V): as the sequence (O95076 139-225 L168Q) above, with Q30V counted along it
HOXC9 (Homo sapiens, UniProt P31274 178-260), sequence (P31274 178-260): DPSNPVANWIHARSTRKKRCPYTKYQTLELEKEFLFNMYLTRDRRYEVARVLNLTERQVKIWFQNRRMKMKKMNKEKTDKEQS
HOXD13 (Homo sapiens, UniProt P35453 263-343), sequence (P35453 263-343): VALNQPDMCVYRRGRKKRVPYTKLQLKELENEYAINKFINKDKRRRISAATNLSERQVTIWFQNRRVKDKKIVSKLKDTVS
HOXD13 (Homo sapiens, UniProt P35453 263-343, T313A), sequence (P35453 263-343 T313A): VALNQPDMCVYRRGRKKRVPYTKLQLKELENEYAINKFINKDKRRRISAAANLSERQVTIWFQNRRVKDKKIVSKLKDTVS
HOXA2 (Homo sapiens, UniProt O43364 129-215, R185T), sequence (O43364 129-215 R185T): as the sequence (O43364 129-215 Y150S) above, with S22Y, R57T counted along it
HOXC9 (Homo sapiens, UniProt P31274 178-260, K195R), sequence (P31274 178-260 K195R): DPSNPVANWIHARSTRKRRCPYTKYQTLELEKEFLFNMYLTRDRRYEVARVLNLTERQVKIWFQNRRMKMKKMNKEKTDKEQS
HOXA2 (Homo sapiens, UniProt O43364 129-215), sequence (O43364 129-215): as the sequence (O43364 129-215 Y150S) above, with S22Y counted along it
HOXC9 (Homo sapiens, UniProt P31274 178-260, R193K), sequence (P31274 178-260 R193K): as the sequence (P31274 178-260) above, with R16K counted along it
ALX3 (Homo sapiens, UniProt O95076 139-225), sequence (O95076 139-225): as the sequence (O95076 139-225 L168Q) above, with Q30L counted along it
PRRX1 (Homo sapiens, UniProt P54821 80-166, F113S), sequence (P54821 80-166 F113S): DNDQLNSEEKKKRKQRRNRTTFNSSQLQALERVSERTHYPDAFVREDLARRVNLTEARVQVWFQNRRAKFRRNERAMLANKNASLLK
HOXC10 (Homo sapiens, UniProt Q9NYD6 254-340, K271E), sequence (Q9NYD6 254-340 K271E): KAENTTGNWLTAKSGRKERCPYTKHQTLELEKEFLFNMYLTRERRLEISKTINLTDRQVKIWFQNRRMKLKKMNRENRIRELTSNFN
NKX3-2 (Homo sapiens, UniProt P78367 192-278, P234S), sequence (P78367 192-278 P234S): as the sequence (P78367 192-278) above, with P43S counted along it
HOXC10 (Homo sapiens, UniProt Q9NYD6 254-340), sequence (Q9NYD6 254-340): as the sequence (Q9NYD6 254-340 K271E) above, with E18K counted along it
PRRX1 (Homo sapiens, UniProt P54821 80-166), sequence (P54821 80-166): as the sequence (P54821 80-166 F113S) above, with S34F counted along it

CAGCGCCG
binding signal (HOXC10 [1]): 9.95 upbm affinity estimate (log intensity, higher = more binding, comparable within an allelic series) | binding signal (PAX4): 9.19 upbm affinity estimate (log intensity, higher = more binding, comparable within an allelic series) | binding signal (HOXC10 [2]): 9.93 upbm affinity estimate (log intensity, higher = more binding, comparable within an allelic series)

CGTCGCGC
binding signal (HOXA2 [3]): 7.22 upbm affinity estimate (log intensity, higher = more binding, comparable within an allelic series) | binding signal (HOXA2 [4]): 10.4 upbm affinity estimate (log intensity, higher = more binding, comparable within an allelic series) | binding signal (ALX3 [5]): 7.7 upbm affinity estimate (log intensity, higher = more binding, comparable within an allelic series) | binding signal (ALX3 [6]): 7.79 upbm affinity estimate (log intensity, higher = more binding, comparable within an allelic series) | binding signal (ALX3 [7]): 7.7 upbm affinity estimate (log intensity, higher = more binding, comparable within an allelic series) | binding signal (HOXA2 [8]): 10.5 upbm affinity estimate (log intensity, higher = more binding, comparable within an allelic series) | binding signal (HOXA2 [9]): 7.41 upbm affinity estimate (log intensity, higher = more binding, comparable within an allelic series)

GGCGGACC
binding signal (ALX3 [5]): 7.74 upbm affinity estimate (log intensity, higher = more binding, comparable within an allelic series) | binding signal (ALX3 [6]): 7.74 upbm affinity estimate (log intensity, higher = more binding, comparable within an allelic series) | binding signal (ALX3 [7]): 7.69 upbm affinity estimate (log intensity, higher = more binding, comparable within an allelic series)

CGGGCCGC
binding signal (HOXD13 [10]): 9.48 upbm affinity estimate (log intensity, higher = more binding, comparable within an allelic series) | binding signal (HOXD13 [11]): 9.34 upbm affinity estimate (log intensity, higher = more binding, comparable within an allelic series) | binding signal (HOXD13 [12]): 9.63 upbm affinity estimate (log intensity, higher = more binding, comparable within an allelic series)

CCAGACGG
binding signal (HOXC9 [13]): 9.56 upbm affinity estimate (log intensity, higher = more binding, comparable within an allelic series) | binding signal (HOXC9 [14]): 9.6 upbm affinity estimate (log intensity, higher = more binding, comparable within an allelic series) | binding signal (HOXC9 [15]): 9.51 upbm affinity estimate (log intensity, higher = more binding, comparable within an allelic series)

AGCCGGCT
binding signal (HOXA2 [3]): 7.56 upbm affinity estimate (log intensity, higher = more binding, comparable within an allelic series) | binding signal (HOXA2 [4]): 10.5 upbm affinity estimate (log intensity, higher = more binding, comparable within an allelic series) | binding signal (ALX3 [5]): 8.13 upbm affinity estimate (log intensity, higher = more binding, comparable within an allelic series) | binding signal (ALX3 [6]): 7.76 upbm affinity estimate (log intensity, higher = more binding, comparable within an allelic series) | binding signal (ALX3 [7]): 7.76 upbm affinity estimate (log intensity, higher = more binding, comparable within an allelic series) | binding signal (HOXA2 [8]): 10.2 upbm affinity estimate (log intensity, higher = more binding, comparable within an allelic series) | binding signal (HOXA2 [9]): 7.61 upbm affinity estimate (log intensity, higher = more binding, comparable within an allelic series)

GGGGGGAC
binding signal (HOXC9 [13]): 9.27 upbm affinity estimate (log intensity, higher = more binding, comparable within an allelic series) | binding signal (HOXC9 [14]): 9.04 upbm affinity estimate (log intensity, higher = more binding, comparable within an allelic series) | binding signal (HOXC9 [15]): 9.37 upbm affinity estimate (log intensity, higher = more binding, comparable within an allelic series)

CGGGAAGC
binding signal (PRRX1 [16]): 9.35 upbm affinity estimate (log intensity, higher = more binding, comparable within an allelic series) | binding signal (PRRX1 [17]): 9.64 upbm affinity estimate (log intensity, higher = more binding, comparable within an allelic series)

GCCCTGCC
binding signal (HOXA2 [3]): 6.93 upbm affinity estimate (log intensity, higher = more binding, comparable within an allelic series) | binding signal (HOXA2 [4]): 10.3 upbm affinity estimate (log intensity, higher = more binding, comparable within an allelic series) | binding signal (HOXA2 [8]): 10.4 upbm affinity estimate (log intensity, higher = more binding, comparable within an allelic series) | binding signal (HOXA2 [9]): 7.06 upbm affinity estimate (log intensity, higher = more binding, comparable within an allelic series)

GTCCGGAC
binding signal (HOXC9 [13]): 9.77 upbm affinity estimate (log intensity, higher = more binding, comparable within an allelic series) | binding signal (HOXA2 [3]): 7.42 upbm affinity estimate (log intensity, higher = more binding, comparable within an allelic series) | binding signal (HOXC9 [14]): 9.72 upbm affinity estimate (log intensity, higher = more binding, comparable within an allelic series) | binding signal (HOXC9 [15]): 9.8 upbm affinity estimate (log intensity, higher = more binding, comparable within an allelic series) | binding signal (HOXA2 [4]): 10.6 upbm affinity estimate (log intensity, higher = more binding, comparable within an allelic series) | binding signal (HOXA2 [8]): 10.6 upbm affinity estimate (log intensity, higher = more binding, comparable within an allelic series) | binding signal (HOXA2 [9]): 7.3 upbm affinity estimate (log intensity, higher = more binding, comparable within an allelic series)

CGCGTGGC
binding signal (HOXA2 [3]): 7.16 upbm affinity estimate (log intensity, higher = more binding, comparable within an allelic series) | binding signal (HOXA2 [4]): 10.4 upbm affinity estimate (log intensity, higher = more binding, comparable within an allelic series) | binding signal (HOXA2 [8]): 10.3 upbm affinity estimate (log intensity, higher = more binding, comparable within an allelic series) | binding signal (HOXA2 [9]): 7.31 upbm affinity estimate (log intensity, higher = more binding, comparable within an allelic series)

CCCCGGGG
binding signal (HOXC10 [1]): 9.9 upbm affinity estimate (log intensity, higher = more binding, comparable within an allelic series) | binding signal (HOXA2 [3]): 6.97 upbm affinity estimate (log intensity, higher = more binding, comparable within an allelic series) | binding signal (HOXA2 [4]): 10.1 upbm affinity estimate (log intensity, higher = more binding, comparable within an allelic series) | binding signal (HOXC10 [2]): 9.91 upbm affinity estimate (log intensity, higher = more binding, comparable within an allelic series) | binding signal (HOXA2 [8]): 10.4 upbm affinity estimate (log intensity, higher = more binding, comparable within an allelic series) | binding signal (HOXA2 [9]): 7.1 upbm affinity estimate (log intensity, higher = more binding, comparable within an allelic series)

CGGGCCCC
binding signal (PRRX1 [16]): 9.02 upbm affinity estimate (log intensity, higher = more binding, comparable within an allelic series) | binding signal (PRRX1 [17]): 9.32 upbm affinity estimate (log intensity, higher = more binding, comparable within an allelic series)

CCCCAGCG
binding signal (NKX3-2 [18]): 10.5 upbm affinity estimate (log intensity, higher = more binding, comparable within an allelic series) | binding signal (NKX3-2 [19]): 10.6 upbm affinity estimate (log intensity, higher = more binding, comparable within an allelic series)

CTGGCCCA
binding signal (HOXA2 [3]): 7.24 upbm affinity estimate (log intensity, higher = more binding, comparable within an allelic series) | binding signal (HOXA2 [4]): 10.3 upbm affinity estimate (log intensity, higher = more binding, comparable within an allelic series) | binding signal (HOXA2 [8]): 10.4 upbm affinity estimate (log intensity, higher = more binding, comparable within an allelic series) | binding signal (HOXA2 [9]): 7.1 upbm affinity estimate (log intensity, higher = more binding, comparable within an allelic series)

CCCTAGGG
binding signal (HOXA2 [3]): 7.32 upbm affinity estimate (log intensity, higher = more binding, comparable within an allelic series) | binding signal (HOXA2 [4]): 10.4 upbm affinity estimate (log intensity, higher = more binding, comparable within an allelic series) | binding signal (HOXA2 [8]): 10.3 upbm affinity estimate (log intensity, higher = more binding, comparable within an allelic series) | binding signal (NKX3-2 [18]): 10.6 upbm affinity estimate (log intensity, higher = more binding, comparable within an allelic series) | binding signal (HOXA2 [9]): 7.33 upbm affinity estimate (log intensity, higher = more binding, comparable within an allelic series) | binding signal (NKX3-2 [19]): 10.5 upbm affinity estimate (log intensity, higher = more binding, comparable within an allelic series)

AGATATAC
binding signal (HOXA2 [3]): 8.17 upbm affinity estimate (log intensity, higher = more binding, comparable within an allelic series) | binding signal (HOXA2 [9]): 8.19 upbm affinity estimate (log intensity, higher = more binding, comparable within an allelic series)

CGCTGCGC
binding signal (ALX3 [5]): 7.66 upbm affinity estimate (log intensity, higher = more binding, comparable within an allelic series) | binding signal (ALX3 [6]): 7.68 upbm affinity estimate (log intensity, higher = more binding, comparable within an allelic series) | binding signal (ALX3 [7]): 7.68 upbm affinity estimate (log intensity, higher = more binding, comparable within an allelic series)

CGGCCACC
binding signal (HOXD13 [10]): 9.38 upbm affinity estimate (log intensity, higher = more binding, comparable within an allelic series) | binding signal (HOXD13 [11]): 9.42 upbm affinity estimate (log intensity, higher = more binding, comparable within an allelic series) | binding signal (HOXD13 [12]): 9.39 upbm affinity estimate (log intensity, higher = more binding, comparable within an allelic series)

CCGGGCGC
binding signal (HOXC9 [13]): 9.34 upbm affinity estimate (log intensity, higher = more binding, comparable within an allelic series) | binding signal (HOXC9 [14]): 9.51 upbm affinity estimate (log intensity, higher = more binding, comparable within an allelic series) | binding signal (HOXC9 [15]): 9.31 upbm affinity estimate (log intensity, higher = more binding, comparable within an allelic series)

GCCAGTCC
binding signal (HOXD13 [10]): 9.53 upbm affinity estimate (log intensity, higher = more binding, comparable within an allelic series) | binding signal (HOXD13 [11]): 9.55 upbm affinity estimate (log intensity, higher = more binding, comparable within an allelic series) | binding signal (HOXD13 [12]): 9.63 upbm affinity estimate (log intensity, higher = more binding, comparable within an allelic series)

CATGATCA
binding signal (ALX3 [5]): 9.26 upbm affinity estimate (log intensity, higher = more binding, comparable within an allelic series)

AGGCGCCC
binding signal (ALX3 [5]): 7.55 upbm affinity estimate (log intensity, higher = more binding, comparable within an allelic series) | binding signal (ALX3 [6]): 7.7 upbm affinity estimate (log intensity, higher = more binding, comparable within an allelic series) | binding signal (ALX3 [7]): 7.59 upbm affinity estimate (log intensity, higher = more binding, comparable within an allelic series)
